# NPC1 prom act = NPC1 promoter activation. Huh7 NPC1 promoter luciferase reporter, 24 h. Potency, µM (series often up to 9.22 µM), for the others: at the top dose activation, most hits filed as activators. 2.4% of 320,000 active. AID 485313; note: % of control where 0% means no effect; nearly all actives have a fitted effect of over 60% in size
#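 Stable NPC1-promoter luciferase Huh7 line; cpd (DMSO) 24 h, 37 °C, 5% CO2; Amplite luciferase reagent 10 min RT; luminescence readout. qHTS format.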
# ELG1 genotoxic = genotoxicity induction in ELG1-luciferase HEK293T cells; 1.3% of 330,000 active; HEK293T ELG1-luciferase reporter, luminescence, 16 h; Potency, µM (doses to about 46 µM), for the others: top-dose activity change, positive = activation, actives largely listed as activators; note: % of control where 0% means no effect; nearly all actives have a fitted effect of over 60% in size
#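 Quantitative HTS format in 1536-well plates. HEK293T ELG1-luciferase reporter cells receive test compound and are incubated 16 hr at 37 °C, 5% CO2; ONE-Glo added, 30 min room temperature, then luminescence read.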
# SMN2 splice enh = SMN2 splice variant enhancement; HEK293 SMN2-luciferase splicing reporter, luminescence, 30-36 h; Potency, µM (doses to about 46.1 µM), for inactives: at the top dose activity change, positive = activation, most hits filed as activators; 2.8% of 210,000 active; AID 1458; note: % of control where 0% means no effect; nearly all actives have a fitted effect of over 55% in size
#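 HEK293 cells carry an SMN2 […]–luciferase reporter in which exon 7 inclusion puts luciferase in frame. Cells were plated 10-12 h before compound addition, then incubated 30-36 h at 37C. ONE-Glo luminescence was read; sodium butyrate at 4.5 mM final served as control.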
# Rab9 prom act = activators of Rab9 promoter | Huh7 Rab9 promoter-luciferase reporter, luminescence, 24 h | 2.8% of 320,000 active | AID 485297 | Potency, µM (titrated, usually from 9.22 µM), for inactives: at the highest dose activation, negative = inhibition, hits mostly activators; note: % of control where 0% means no effect; nearly all actives have a fitted effect of over 60% in size
#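 Steps: seed 1500 Huh7 Rab9-luc cells per well, rest 2 h at 37 °C; add compound in DMSO; incubate 24 h; add luciferase reagent, 10 min ambient; read luminescence.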
# FLuc modulator = firefly luciferase modulation, counter-screen for miR-21 project; 6.9% of 360,000 active; purified FLuc, Km substrates, luminescence inhibition; Potency, µM (top dose mostly 57.5 µM), for the others: at the highest dose activity change, negative = inhibition, most hits filed as inhibitors;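 note: plate controls were vehicle for no effect and reference inhibitor for full effect; nearly all actives have a fitted effect of over 55% in size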
# Target sequence (P08659 whole entry, looked up): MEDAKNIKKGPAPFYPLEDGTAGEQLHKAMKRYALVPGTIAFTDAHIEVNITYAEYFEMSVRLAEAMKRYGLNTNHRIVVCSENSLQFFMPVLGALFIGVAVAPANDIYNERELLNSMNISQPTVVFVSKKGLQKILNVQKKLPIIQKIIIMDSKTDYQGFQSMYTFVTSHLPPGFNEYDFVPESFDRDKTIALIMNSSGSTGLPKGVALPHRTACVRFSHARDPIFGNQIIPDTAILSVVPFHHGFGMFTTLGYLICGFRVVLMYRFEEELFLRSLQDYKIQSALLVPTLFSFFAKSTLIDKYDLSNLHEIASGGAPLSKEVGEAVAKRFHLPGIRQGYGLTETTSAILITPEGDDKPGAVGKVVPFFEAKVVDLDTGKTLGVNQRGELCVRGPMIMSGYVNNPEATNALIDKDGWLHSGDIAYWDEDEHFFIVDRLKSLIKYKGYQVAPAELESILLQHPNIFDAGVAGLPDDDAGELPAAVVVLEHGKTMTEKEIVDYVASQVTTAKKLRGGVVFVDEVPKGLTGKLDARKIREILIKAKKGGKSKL
#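 Biochemical qHTS of compounds, final roughly 60 µM downward over six points, against 10 nM purified firefly luciferase using Km concentrations of substrates (10 uM D-luciferin, 10 uM ATP) in Tris acetate pH 7.5 buffer; luminescence output.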
# * = called active by the depositor; ? = inconclusive; · = not tested or not shown; [ ] = another dose, or the depositor's remark. Only some compounds are listed: those with a hit (about 7.5% of all), similar ones and a draw of the others. Calls come from the whole dose curve; as a rule, active = well fitted curve in the direction sought with a large enough effect; inconclusive = small, poorly fitted or top-dose-only effect, or another doubt; inactive = no such curve, though single readings can be large; an effect the other way counts as inactive or inconclusive. Potency is the fitted concentration of half-maximal effect.
SMILES,NPC1 prom act,ELG1 genotoxic,SMN2 splice enh,Rab9 prom act,FLuc modulator
Cc1ccc(-c2cnn(-c3ccccc3)c2N)cc1,0.45µM*,?,·,1.1µM*,1.3µM*
CCn1cnc2cc(NCc3nc4ccccc4n3C)ccc21,0.79µM*,1.6µM*,7.1µM*,0.5µM*,3µM*
Cc1sc2nc(-c3ccc(Br)cc3)oc(=O)c2c1C,?,-3%,·,7%,2.7µM*
Cc1[nH]nc(Nc2ccc(O)cc2)c1[N+](=O)[O-],-3%,6%,·,8%,-14%
O=C(O)Cc1cccc2c(=O)cc(-c3ccccc3)oc12,·,·,-8%[9.22 µM],·,·
CC(C)CC(=O)N/C(N)=N/c1nc2ccccc2o1,1.6µM*,?,·,1.4µM*,8.5µM*
O=C(CN(c1cccc([N+](=O)[O-])c1)S(=O)(=O)c1ccccc1)N1CCCCC1,-1%,0%,·,6%,1%
O=C(NN=C(Cc1ccccc1)Cc1ccccc1)c1ccccc1O,-6%,1%,1%,-18%,12µM*
COc1ccc(Nc2cc(Nc3ccccc3)ncn2)cc1,2µM*,?,·,2µM*,?
Cc1ccccc1-c1nc(Cc2ccccc2)no1,?,?,?,?,12µM*
O=C(Oc1ccc(/C=N/O)cc1)c1ccccc1Cl,-2%,13%,7%,-1%,9.5µM*
COc1ccc([C@]23Cc4cc(OC)c(OC)cc4C(O2)c2c(c4ccccc4oc2=O)O3)cc1,-1%[1.84 µM],·,·,8%[1.84 µM],-17%[11.5 µM]
CC1CCCN(C(=O)CSc2nc3ccccc3o2)C1 (configuration not stated),2.5µM*,?,19%,3.2µM*,17µM*
COc1cccc(NC(=O)Cn2c(=O)n(Cc3ccc(C(=O)NCc4ccc5c(c4)OCO5)cc3)c(=O)c3ccccc32)c1,·,·,-5%,·,0%
O=C(C[n+]1ccc(C(=O)NCc2ccccc2)cc1)c1ccc(OC(F)F)cc1,-3%,3%,·,-1%,-2%
CCOCCOC(=O)COc1ccc2c(-c3ccccc3)cc(=O)oc2c1,-1%,1%,4%,-2%,?
Cc1cccc(NC(=S)NCc2ccc3c(c2)OCO3)c1,-2%,1%,25%,-9%,-1%
CN(C(=O)CN1CCCCCC1)c1c(N)n(Cc2ccccc2)c(=O)[nH]c1=O,1%,3%,·,2%,-1%
COc1ccc(OC)c(/C=N/NC(=O)c2cc3c(OC)cc(OC)cc3[nH]2)c1,9%,-10%,·,3%,15µM*
COc1ccc(CCNC(=O)C(=O)Nc2ccccc2F)cc1,·,·,1%,·,0%
COc1ccc(NC(=O)c2ccc(Cc3ccc(C)cc3)o2)cc1,8%,0%,-17%,8%,15µM*
CC(C)(C)c1ccc(-c2noc(C(=O)NN)n2)cc1,23%,1%,·,18%,?
CCOc1ccc(C(=O)N[C@H](C(=O)Nc2ccccc2OC)C(C)C)cc1,-5%,2%,·,4%,7%
Cc1ccc(C(=O)Nc2ccc(F)cc2)o1,23%,13%,9%,26%,?
Cc1ccc2ncccc2c1,14%,3%,14%,-4%,-2%
SMILES,NPC1 prom act,ELG1 genotoxic,SMN2 splice enh,Rab9 prom act,FLuc modulator
CC(C)c1cccc(C(C)C)c1OC(=O)[C@H]1OC(c2ccc(Br)cc2)=C[C@@H]1c1ccc(Br)cc1,-2%,-11%,·,-6%,3%
O=C(O)c1cc(N/N=C/C=C/c2ccccc2[N+](=O)[O-])ccc1Cl,1.4µM*,?,·,3.5µM*,19µM*
CC(=O)c1ccc(NC(=O)c2ccn[nH]2)cc1,2µM*,10µM*,11µM*,3.5µM*,9.5µM*
O=C(Nc1ccc(Cl)cn1)c1cc2c(s1)-c1ccccc1OC2,?,16%,·,?,?
C=C1C(CCl)(CCl)C2(Cl)C(Cl)C(Cl)C1(Cl)C2(Cl)Cl (configuration not stated),·,·,-5%,·,·
Cn1nc(C(=O)Nc2nc3ccccc3[nH]2)c2ccccc2c1=O,13%,4%,14%,?,-17%
Cc1cc(C)cc(-n2cc[nH]c2=S)c1,-2%,0%,13%,-1%,3%
Clc1ccc(-c2cc(CSc3ccccc3)on2)cc1,4.5µM*,?,13µM*,3.2µM*,2.4µM*
O=[N+]([O-])c1nn(-c2ccc3c(c2)OCCO3)n(O)c1=NC1CCCC1,8%,?,-15%,?,-11%
O=C(NCC(c1ccco1)N1CCCCC1)c1cc2c(s1)CCCC2 (configuration not stated),0%,-1%,·,-5%,-16%
O=C(CCc1ccccc1)NCc1ccc2c(c1)OCO2,0%,-6%,·,2%,0%
CCOCCCn1c(SCc2nc3ccccc3s2)nc2ccccc2c1=O,15%,-8%,-109%,16%,17µM*
COC(=O)c1ccccc1NC(=O)c1c(C)oc2ncn(C)c(=O)c12,·,·,-1%,·,-5%
CC(Sc1nc(-c2ccccc2)c(C#N)c(=O)[nH]1)C(=O)Nc1ccc(F)cc1 (configuration not stated),·,·,·,·,17µM*
CCCn1cnc2cc(NCc3ccccn3)ccc21,3.2µM*,?,13µM*,3.2µM*,12µM*
CCC(=O)C1CCCN(C(=O)c2ccc3nc(-c4cccc(OC)c4)oc3c2)C1 (configuration not stated),1.4µM*,?,·,1.6µM*,8.5µM*
N#C/C(=C\c1ccc(Cl)cc1)c1nc2ccccc2[nH]1,·,·,7%,·,-18%
COc1ccc2oc(C(=O)Nc3nc4ccccc4[nH]3)c(C)c2c1,0.35µM*,?,·,0.32µM*,0.43µM*
COc1ccc(C(=O)Oc2cccc(/C=N/NC(N)=S)c2)cc1,20%,4%,?,12%,12µM*
CCc1ccc2oc(-c3cc(NC(=O)c4cccnc4)cc(C)c3O)nc2c1,·,·,12%,·,0.85µM*
CC(C)c1cc(C(=O)Nc2cccc(C(F)(F)F)c2)no1,-2%,?,-14%,-5%,15µM*
O=C(NCCCN1CCN(c2ccc(F)cc2)CC1)c1ccc2nc(Cc3ccccc3)oc2c1,·,·,·,·,-5%

# From PubChem BioAssay
